± gives the standard deviation of the averaged measurements. Whole data set: some 1,600 compounds, median “mitochondrial oxygen consumption rate normalised to cell number, Z score over the library” near 0.065, cut for the lowest 2% near -2.2. The full list was thinned out, with the lowest values kept by preference.
Tested on: FaDu
Assay: mitochondrial oxygen consumption rate normalised to cell number, Z score over the library; higher = higher oxygen consumption (negative = OCR reduction)
Details: treatment time 24 h; assay medium: 5 mM galactose, 5 mM pyruvate, 4 mM glutamine; 10 µM
Description: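 Primary screen: FaDu cells were incubated 24 h with Pharmakon 1600 / TDI oncology set compounds at 2 or 10 uM. Mitochondrial-specific OCR (basal minus 2 uM antimycin A) was measured on a Seahorse XF96 in assay medium with 5 mM galactose, 5 mM pyruvate and 4 mM glutamine, then corrected for Hoechst cell number and expressed as a Z score […]. Compounds that cut cell number by >66% were excluded. Two repeats.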

Row | SMILES | mitochondrial oxygen consumption rate normalised
1 | S=C=NCc1ccccc1 | -4.7 ± 0.66
2 | CN1CCN(C(=O)O[C@H]2c3nccnc3C(=O)N2c2ccc(Cl)cn2)CC1 | -0.823 ± 0.029
3 | CN(C)C(=S)SSC(=S)N(C)C | 0.578 ± 0.018
4 | CC(=O)Oc1ccc(Cl)c2cccnc12 | -3.19 ± 0.57
5 | CCNC1(c2cccs2)CCCCC1=O (stereo unspecified) | -0.924 ± 0.92
6 | CNC(C)C(O)c1ccccc1 (stereo unspecified) | 0.176 ± 0.34
7 | CN(C)C(=O)Oc1cccc([N+](C)(C)C)c1 | 0.321 ± 1.4
8 | C1CCc2nnnn2CC1 | -0.625 ± 0.34
9 | O=c1[nH]c(=O)n(Cl)c(=O)n1Cl | 0.623 ± 1.2
10 | O=c1[nH]c2ccccc2n1CCCN1CCC(n2c(=O)[nH]c3cc(Cl)ccc32)CC1 | -0.0948 ± 0.24
11 | O=c1[nH]c2ccccc2n1C1CCN(CCCC(c2ccc(F)cc2)c2ccc(F)cc2)CC1 | -2.35 ± 0.37
12 | Nc1ccc([As](=O)(O)O)cc1 | 0.928 ± 0.83
13 | N.N.[Cl][Pt][Cl] [Cisplatin] | -0.167 ± 0.0067
14 | N.N.[Cl][Pt][Cl] | 0.355 ± 0.5
15 | COc1cc([C@@H]2c3cc4c(cc3[C@H](O)[C@H]3COC(=O)[C@H]23)OCO4)cc(OC)c1OC | -0.645 ± 0.1
16 | CCC1(CC)C(=O)C=CNC1=O | 0.538 ± 1.2
17 | CC[C@H]1CN2CCc3cc(OC)c(OC)cc3[C@@H]2C[C@@H]1C[C@H]1NCCc2cc(OC)c(OC)cc21 | -5.13 ± 0.2
18 | CCOC(=O)NC(=S)Nc1ccccc1NC(=S)NC(=O)OCC | -0.249 ± 0.0062
19 | NCc1cccnc1 | 0.0684 ± 1.5
20 | CC(=O)NC1CCSC1=O (stereo unspecified) | 0.219 ± 0.66
21 | COC(C)(C)CCC[C@H](C)C/C=C/C(C)=C/C(=O)OC(C)C | 0.396 ± 0.11

— the supplement of paper PMC4962491
